Our source for the growth rescue values is PubChem BioAssay AID504582 (Broad Institute, 2011).

Each structure is given as a SMILES string. Hit rate of the full screen: of about 340,000 compounds, about 2,300 (0.68%) were called active. The entries come from a sample that favours actives as a whole. Values without a mark were called inactive. Rule as the data show it: active = growth rescue above about 28% (passing the limit was not always enough); inconclusive = no clear call, values can overlap the other calls.

A short description of the experiment: rescue of yeast from PfHsp40 toxicity, primary screen, S. cerevisiae, ATP luminescence (AID 504582).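 Also: yeast W303a lacking pdr1 and pdr3 grown in galactose medium; growth measured after three days at 30 °C.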 To be noted: S. cerevisiae expressing PfHsp40, growth rescue, at 12.5 µM, active compounds read high.
For the compound `COc1cc(NC(=O)CSc2ccc(-c3cccnc3)nn2)cc(OC)c1`, the growth rescue was -0.74%.

In the case of `CC(C)C[C@@H](N)c1nnc(SCC(=O)c2ccc(Cl)cc2)o1`, the growth rescue is -0.522%.

Turning to `Cn1c(CC2Sc3ccccc3NC2=O)nnc1SCC(=O)c1ccc(Cl)cc1` (stereo not drawn), the growth rescue is -0.256%.

Consider `CCCC(NC(=O)c1ccco1)c1nc2ccccc2[nH]1` (stereo not drawn), for which the growth rescue was -0.136%.

Consider `C[C@H](NC(=O)c1ccccc1Cl)C(=O)OCCOc1cccc(Cl)c1`, for which the growth rescue was 4.16%.

Take `Cc1ccc(/C=N/NC(=O)C2=NNC(c3ccccc3)(c3ccccc3)C2)c(O)c1`: the growth rescue is -0.682%.

`O=C(/C=C/c1ccccc1[N+](=O)[O-])OCC(=O)N1CCCC1`: the growth rescue was 48.9% (active).

In the case of `O=C(O)c1ccc(N/N=C/c2cn(-c3ccccc3)nc2-c2cccs2)cc1`, the growth rescue is 0.668%.

With `S=C(Nc1ccc(Br)cc1)NC1CCN(Cc2ccccc2)CC1`, the growth rescue is 1.33%.

Regarding `CC(=O)Nc1ccc(S(=O)(=O)NCC(=O)OCC(=O)c2ccc[nH]2)cc1`, the growth rescue is -1.02%.

Regarding `COc1cccc(/C=N/Nc2ncc(C(F)(F)F)cc2Cl)c1O`, the growth rescue was 233% (active).

As to `COc1ccc(OC)c(C(=O)c2ccc(C(=O)N3CCN(Cc4csc(C)n4)CC3)cc2)c1`, the growth rescue is -1.18%.

Take `COc1cccc(C(O)c2nc3ccccc3n2C)c1` (stereo not drawn): the growth rescue was -0.645%.

For the compound `O=C(CSc1ccc(-c2ccc(-n3cccn3)cc2)nn1)Nc1ccc([N+](=O)[O-])cc1`, the growth rescue was 0.191%.

As for `CCc1ccc(C(=O)NNC(=O)C2CCN(c3ncnc4sc(C)c(C)c34)CC2)cc1`, the growth rescue was 4.88%.

Take `CCOC(=O)c1sc(NC(=O)c2sc(C)nc2C)nc1C`: the growth rescue was -1.17%.

`CC(=O)c1ccc(S(=O)(=O)Nc2ccc(C(=O)NCC(c3ccccc3)N(C)C)cc2)cc1` (stereo not drawn): the growth rescue was 0.039%.

Regarding `CCCc1nc2scc(-c3ccc(C)cc3)c2c(=O)n1N`, the growth rescue is 0.943%.

Consider `CC(=O)/C(=N\Nc1ccc(Cl)cc1Cl)Sc1cccc2cccnc12`, for which the growth rescue was 67.7% (active).

Take `COC(=O)C1=C(NC(=O)C(C)(C)C)CCS1`: the growth rescue was -1.07%.

For `CSc1sc(C(=O)NC(=O)NCc2cccnc2)c(C)c1-c1ccon1`, the growth rescue is -0.426%.

Turning to `COC(=O)[C@@H]1C[C@@]2(O)[C@H](O)[C@H](O)[C@H](O)C[C@H]2N1Cc1ccc(C(C)(C)C)cc1`, the growth rescue was 29% (active).

Turning to `Cc1cc(NC(=O)CSCc2nc(-c3cccc(Cl)c3)oc2C)no1`, the growth rescue is -0.561%.

For the compound `COc1cccc(CNC(=O)CCC2CCCN(C(=O)c3cc(C)[nH]n3)C2)c1` (stereo not drawn), the growth rescue is 1.27%.

Turning to `O=C(OCc1ccc(-c2ccccc2)cc1)c1cccc(O)c1`, the growth rescue was 179% (active).

In the case of `Cn1c(=O)n(C)c2cc(C(=O)Nc3ccc(Br)cc3)ccc21`, the growth rescue was -1.51%.

For the compound `CC(=NCc1ccco1)c1c(C(F)(F)F)[nH]n(-c2nc3ccccc3s2)c1=O`, the growth rescue was -0.486%.

As to `Cn1cccc1/C=N/NC(=O)c1ccc(OC(F)(F)C(F)F)cc1`, the growth rescue is -1.34%.

Consider `CCCCNc1c(-c2ccc(OC)c(Sc3ccc(OC)cc3)c2)nc2ccc(Cl)cn12`, for which the growth rescue is 19.1%.

Consider `COc1ccc(OC)c(NC(=O)c2ccc3c(c2)C(=O)N(c2ccc(OC(C)=O)cc2)C3=O)c1`, for which the growth rescue is -0.414%.

Turning to `COc1ccccc1C1CCN(C(=S)Nc2ccc(Br)cc2)CC1`, the growth rescue is 41.2% (active).

With `CC1(C)CC(=O)c2c(n(S(=O)(=O)c3ccccc3)c3ccc(NS(=O)(=O)c4ccccc4)cc23)C1`, the growth rescue is -0.451%.

Regarding `Cc1ccccc1CSCCNC(=O)c1ccc(Cl)c(S(=O)(=O)N2CCOCC2)c1`, the growth rescue is 1.98%.

On to `Oc1ccc2ccccc2c1N=Nc1nccs1`, for which the growth rescue was 118% (active).

Take `Cc1cccc(N2C(=O)c3ccc(C(=O)Nc4cccc(C(=O)O)c4)cc3C2=O)c1`: the growth rescue is -0.247%.

Turning to `CC(=O)c1cccc(NC(=S)N2CCN(S(C)(=O)=O)CC2)c1`, the growth rescue is -0.215%.

Consider `Cc1cccnc1NC(=O)Cn1c(=O)oc2ccccc21`, for which the growth rescue is 0.888%.

On to `O=C(CSC1CC(=O)N(CCc2ccccc2)C1=O)Nc1ccc(Cl)cc1` (stereo not drawn), for which the growth rescue is 0.11%.

In the case of `COc1ccc(-c2nc3n(c(=O)c2C#N)CCS3)c(OC)c1`, the growth rescue was -0.93%.

Regarding `COc1cc(/C=C2\Oc3ccc(C#Cc4ccc(O)cc4)cc3C2=O)cc(OC)c1`, the growth rescue is -1.52%.

`CCOC(=O)C(C)n1cnc2scc(-c3ccc(C)c(C)c3)c2c1=O` (stereo not drawn): the growth rescue was 4.82%.

`O=C(NCc1ccco1)C1CCCN(S(=O)(=O)c2cnc[nH]2)C1` (stereo not drawn): the growth rescue is 0.411%.

Turning to `COc1ccc(/C=C(\C#N)C(=O)NCCCn2ccnc2)cc1`, the growth rescue is -0.489%.

On to `CC(NC(=O)c1ccco1)C(=O)Nc1nc(-c2ccccn2)cs1` (stereo not drawn), for which the growth rescue is -0.236%.

On to `CSCc1cc(N(C)C)nc(SCc2ccc(Cl)cc2Cl)n1`, for which the growth rescue was 119% (active).

Regarding `O=C(NCCCCO)C(F)(F)C(F)(F)C(F)(F)C(=O)NCCCCO`, the growth rescue was -1.94%.

With `COC(=O)/C=C\C(=O)Nc1cccc([N+](=O)[O-])c1`, the growth rescue is 233% (active).

As for `COCc1c(N)c(C)nc(Cl)c1C#N`, the growth rescue was 51% (active).

Consider `CC1=CC(C)(C)N(C(=O)CSc2nnc(-c3ccccc3)o2)c2ccc(C)cc21`, for which the growth rescue is 81.1% (active).

In the case of `CC(C)(CNC(=O)c1ccc(Cl)c(S(=O)(=O)N2CCc3ccccc3C2)c1)N1CCOCC1`, the growth rescue was -1.18%.

Consider `COc1ccc(OCC(O)CN(C)C(=O)C(C)Oc2ccccc2)cc1` (stereo not drawn), for which the growth rescue was -0.614%.

Consider `COc1ccc(C2Nc3ccccc3C(=O)N2c2ccc(Cl)cc2)cc1Cn1cc([N+](=O)[O-])cn1` (stereo not drawn), for which the growth rescue is 0.089%.

Consider `Cc1ccoc1C(=O)Nc1cccc(Oc2ccccc2)c1`, for which the growth rescue was 372% (active).

As for `O=S(=O)(NCCCc1ccccc1)c1ccc(Br)cc1`, the growth rescue was 7.99%.

For the compound `C=CCN1CC(C)/C(=N\O)CC1C` (stereo not drawn), the growth rescue is -0.962%.

`O=C(NCCCN1CCOCC1)c1cc(-c2ccc(Cl)cc2)on1`: the growth rescue is 0.597%.

`COc1ccccc1OCC(=O)Nc1c2c(nn1-c1ccc(F)cc1)CS(=O)(=O)C2`: the growth rescue is 3.47%.

For `Cc1cc(Cl)nc(NC(=O)Nc2cccc(Cl)c2)n1`, the growth rescue was -0.042%.

Take `O=C(Nc1ccc2ccccc2c1[N+](=O)[O-])c1ccccc1`: the growth rescue is 0.461%.

`CCOC(=O)CSc1nnc(CNC(=O)c2cccs2)n1-c1ccccc1`: the growth rescue is -0.612%.

As for `COc1cc(C)ccc1OCC(=O)OCC(=O)c1ccc[nH]1`, the growth rescue is 62.4% (active).

Consider `CCOc1ccc(-c2nc(N)ncc2-c2ccccc2OC)c(O)c1`, for which the growth rescue is 1.96%.

`CCOC(=O)c1ccc(N2C(=O)CC(N3CC(C)OC(C)C3)C2=O)cc1` (stereo not drawn): the growth rescue was -0.556%.

In the case of `CN(CCOc1ccc(Br)cc1)CC(=O)Nc1cccc(S(=O)(=O)NC2=NCCC2)c1`, the growth rescue is -0.17%.

With `CSCCC(NC(=O)COc1ccccc1)C(=O)OCCOc1ccc(F)cc1` (stereo not drawn), the growth rescue is -0.578%.

As to `Cc1ccsc1/C=N/n1c(=S)[nH]nc(C)c1=O`, the growth rescue was -0.774%.

`CCN1CCN(C(=O)CN(C)S(=O)(=O)c2ccc3ccccc3c2)CC1`: the growth rescue was -0.824%.

As to `COc1cccc(C2c3[nH]c4ccccc4c3CCN2Cc2cccc(C)n2)c1` (stereo not drawn), the growth rescue is 1.72%.

Take `CCCCCC(=O)N1CCN(S(=O)(=O)c2ccc3c(c2)OCCCO3)CC1`: the growth rescue is 1.79%.

For the compound `CC/C(=C\c1ccc(Cl)cc1)c1ccncc1`, the growth rescue is 0.0255%.

For `NS(=O)(=O)c1ccc(CNC(=S)NC(=O)c2ccco2)cc1`, the growth rescue is 0.284%.

Consider `CCn1c(SC)nc(O)c(C(c2ccc(OC)c(O)c2)c2c(O)nc(SC)n(CC)c2=O)c1=O`, for which the growth rescue is -0.176%.

In the case of `O=C(/C=N/O)Nc1ccccc1`, the growth rescue is -1.81%.

On to `COc1ccc(C(=O)NC(=S)NC2CCCCC2)cc1`, for which the growth rescue was 0.972%.

Take `COc1ccc(N2CCN(c3ccc([N+](=O)[O-])cc3Cl)CC2)cc1`: the growth rescue is -0.626%.

For the compound `CCc1cc(C(=O)c2ccc(OC)cc2)c(NC(=O)CN2CCN(C)CC2)s1`, the growth rescue is -1.5%.

For the compound `O=C(Cc1ccc(Br)cc1)NCCc1ccccc1`, the growth rescue is 1.3%.

With `N#Cc1ccc(C(=O)OCC(=O)NC(=O)NC2CCCCC2)cc1`, the growth rescue was 0.27%.

Turning to `CCOC(=O)c1cnc(-n2nc(C)cc2C)nc1NNc1cc(C)nc(-c2ccccc2)n1`, the growth rescue was 0.854%.

Take `Oc1c(CN2CCCC2)cc(COCc2ccccc2)c2cccnc12`: the growth rescue is 281% (active).

On to `Cc1nn(Cc2ccc(Cl)cc2)c(Cl)c1/C=N/NC(=O)CNc1ccccc1F`, for which the growth rescue is -0.219%.

`COc1ccc(S(=O)(=O)n2nc(C)c(S(=O)(=O)N3CCOCC3)c2C)cc1`: the growth rescue was 0.381%.

On to `COc1ccccc1/C=N\Nc1cc(C)nc(-n2nc(C)cc2C)n1`, for which the growth rescue was 143% (active).

As for `CC1(C(=O)O)CCC(C(=O)Nc2ccc(Cl)c(Cl)c2)C1(C)C` (stereo not drawn), the growth rescue was -0.486%.

Regarding `CCN(CC)c1ccc(/C=N/NC(=O)c2cnccn2)c(O)c1`, the growth rescue was 77.4% (active).

As to `CC(=NCc1ccc2c(c1)OCO2)c1c(O)[nH]c(=O)[nH]c1=O`, the growth rescue was -0.437%.

As to `COC(=O)c1sc(N)c(C(=O)OC)c1COC(=O)CNS(=O)(=O)c1ccc(C)cc1`, the growth rescue was 0.164%.

In the case of `CCCC(C)C(=O)OCC(=O)Nc1c(Br)cc(C)cc1Br` (stereo not drawn), the growth rescue is 1.14%.

For `Cc1ccccc1Nc1nnc(SCC(=O)c2cc3ccccc3o2)s1`, the growth rescue is 0.609%.

`COc1ccc(CCNS(=O)(=O)c2cccc3cccnc23)cc1OC`: the growth rescue was 0.122%.

Consider `O=C(NCCCN1CCOCC1)c1cc(-c2cccc(O)c2)on1`, for which the growth rescue is 44.1% (active).

Consider `Cc1cc(N=Nc2ccc3ccccc3c2)ccc1O`, for which the growth rescue was 91.3% (active).

As for `O=C1/C(=C/c2coc3ccc(O)cc3c2=O)SC(=S)N1c1ccccc1`, the growth rescue is -0.334%.
